Source: PMC11062922 (Nature Chemical Biology, 2023)

System: MAPKAPK2
Design: species or system human, MV4-11 + K-562 + COLO205 + SK-N-BE2 + OVCAR-8
Conditions: read-out: apparent Kd; compound concentrations:100 nM and 1000 nM (sheet 'Samples'); n = 1

For `N#CCn1c(=O)c(Oc2ccc(F)cc2F)cc2cnc(NC3CCOCC3)nc21` [RO5040027-000], which potency estimated from few doses is on record?
The potency estimated from few doses was 3.65 nM.

`Cl.Cn1c(=O)c(Oc2ccccc2F)cc2cnc(NC3CCOCC3)nc21` [RO3304805-001] was tested. Which potency estimated from few doses did it give?
The potency estimated from few doses was 73.7 nM.

For `COCCNC(=O)c1ccc(-c2cc(C(=O)NC3CC3)cc(F)c2C)cc1` [GW868318X], which potency estimated from few doses is on record?
The potency estimated from few doses was 79.6 nM.

`Cl.Cn1c(=O)c(Oc2ccc(F)cc2F)cc2cnc(N[C@H]3CC[C@H](O)CC3)nc21` [RO3305413-001] was tested. Which potency estimated from few doses did it give?
The potency estimated from few doses was 4.66 nM.

`O=c1[nH]c2nc(NC3CCOCC3)ncc2cc1Oc1ccc(F)cc1F` [RO3310867-000] was tested. Which potency estimated from few doses did it give?
The potency estimated from few doses was 5.98 nM.

How did the potency estimated from few doses turn out when `Cc1ccc(NC(=O)c2ccnc(N3CCCCC3)c2)cc1-c1ccc(C(=O)NCC2CC2)cc1` [GW775610X] was run?
Its potency estimated from few doses is 107 nM.

System: NLK
Design: species or system human, MV4-11 + K-562 + COLO205 + SK-N-BE2 + OVCAR-8
Conditions: read-out: apparent Kd; compound concentrations:100 nM and 1000 nM (sheet 'Samples'); n = 1

For `CS(=O)(=O)CCCn1c(=O)c(Oc2ccc(F)cc2F)cc2cnc(NC3CCOCC3)nc21` [RO5033700-000], which potency estimated from few doses is on record?
Its potency estimated from few doses is 202 nM.

`Cl.Cn1c(=O)c(Oc2ccc(F)cc2F)cc2cnc(N[C@H]3CC[C@H](O)CC3)nc21` [RO3305413-001] was tested. Which potency estimated from few doses did it give?
Its potency estimated from few doses is 199 nM.

`CC(C)Nc1ncc2cc(Oc3ccc(F)cc3F)c(=O)n(C)c2n1.Cl` [RO3309180-001] was tested. Which potency estimated from few doses did it give?
The potency estimated from few doses was 1490 nM.

System: PIP4K2C
Design: species or system human, MV4-11 + K-562 + COLO205 + SK-N-BE2 + OVCAR-8
Conditions: read-out: apparent Kd; compound concentrations:100 nM and 1000 nM (sheet 'Samples'); n = 1

With `CS(=O)(=O)CCCn1c(=O)c(Oc2ccc(F)cc2F)cc2cnc(NC3CCOCC3)nc21` [RO5033700-000] as the compound, how does the potency estimated from few doses read?
Its potency estimated from few doses is 796 nM.

`Cl.Cn1c(=O)c(Oc2ccc(F)cc2F)cc2cnc(N[C@H]3CC[C@H](O)CC3)nc21` [RO3305413-001] was tested. Which potency estimated from few doses did it give?
Its potency estimated from few doses is 791 nM.

How did the potency estimated from few doses turn out when `CC(C)Nc1ncc2cc(Oc3ccc(F)cc3F)c(=O)n(C)c2n1.Cl` [RO3309180-001] was run?
Its potency estimated from few doses is 2100 nM.

For `O=c1[nH]c2nc(NC3CCOCC3)ncc2cc1Oc1ccc(F)cc1F` [RO3310867-000], which potency estimated from few doses is on record?
The potency estimated from few doses was 781 nM.
